Measurements: PubChem BioAssay AID720517 (National Center for Advancing Translational Sciences (NCATS), 2013)
Inconclusive results are not listed. A call without a number means that no potency is given here. Calls of active or inactive are those of the source. The call rests on the fitted dose curve; in most records, active means well fitted activation curve with a large enough effect; inconclusive means small, poorly fitted or top-dose-only effect; inactive means flat fitted curve, though single readings scatter.

test: qHTS for Inhibitors of Cell Surface uPA Generation: FP59 Counterscreen for Cherry-picked Compounds; conditions: FP59 anthrax toxin cytotoxicity counterscreen, cells; series mostly up to 115 µM

| Compound | Potency |
| --- | --- |
| O=C(C1CCCCN1S(=O)(=O)c1ccc(F)cc1)N1CCN(c2ccccc2F)CC1 (configuration not stated) | inactive |
| O=C(COC(=O)c1cc([N+](=O)[O-])ccc1NCCO)NCc1cccs1 | inactive |
| COc1ccc(NC(=O)CCNS(=O)(=O)c2ccccc2F)cc1S(=O)(=O)N1CCOCC1 | inactive |
| Cc1ccc(S(=O)(=O)Nc2nc(C)cc(N/N=C/c3ccc(O)cc3)n2)cc1 | inactive |
| COc1ccc(C(=O)CC2(C(=O)O)CCCCC2)cc1 | inactive |
| [N-]=[N+]=NC1C[C@H](n2ccc(=O)[nH]c2=O)O[C@@H]1CO (some centres not stated) | inactive |
| N/C(=N/OC(=O)c1ccccc1F)c1nonc1N | inactive |
| Cc1ccc(C)c(-c2ccc(=O)n(Cc3c(F)cccc3Cl)n2)c1 | inactive |
| Cc1[nH]c2ccc(C(=O)OC(C)C(=O)NC3CCCCC3C)cc2c1C (configuration not stated) | inactive |
| COC(=O)[C@@]1(Cc2ccc(F)cc2)[C@H]2c3cc(C(=O)N(C)C)n(Cc4c(CO)[nH]cc(C)c4=O)c3C[C@H]2CN1C(=O)c1ccccc1 | inactive |
| COc1ccc(C)cc1NC(=O)NNC(=O)C1CCC(C(C)(C)C)CC1 (configuration not stated) | inactive |
| CC(=O)Oc1ccccc1C(=O)Nc1ccccc1C(=O)N1CCCC1 | inactive |
| CSc1nc(N)nc2c1ncn2CC(=O)NCC1CCCO1 (configuration not stated) | inactive |
| O=C1CC(/C=C/c2ccc(Cl)cc2)=Nc2ccccc2N1 | inactive |
| O=C(COc1ncnc2sccc12)Nc1cccc(S(=O)(=O)N2CCCC2)c1 | inactive |
| COc1ccc2nc3c(cc2c1)c(NC(=O)C1CCCO1)nn3CC(C)C (configuration not stated) | inactive |
| CN1CCN(C2=Nc3ccccc3Oc3ccc(Cl)cc32)CC1 | inactive |
